Our source for the composite z-score and z-score values is PubChem BioAssay.

A short description of assay [1]: anti-His antibody binders, primary screen, artefact control for SMM control protein annotation, biochemical, small-molecule microarray, 635 nm fluorescence (AID 1128).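 Note: score merges feature fluorescence with signal-to-noise for each printed compound spot.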 To be noted: anti-His Alexa647 antibody binding, higher = more signal.
The test system of assay [2] is Human papillomavirus type 1a E7 protein (residues 1-88). The assay is described as follows: HPV1a E7 small-molecule binders, primary screen, biochemical, small-molecule microarray, residues 1-88, 635 nm (AID 1129). The note with it: small-molecule microarray binding, fluorescence 635 nm; higher = more signal.
The target of assay [3] is Focal adhesion kinase 1 (Homo sapiens) (UniProt Q05397). The assay is described as follows: small-molecule microarray binders of FAK, primary screen, biochemical, 635/667 nm fluorescence, BSA, DTT (AID 1130).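 Note: composite of spot emission at 667 nm and signal to noise over triplicate slides.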 To be noted: PTK2 binding, 635 nm fluorescence, higher = more signal.
Assay [4] has as its system Fibrinogen (Alexa647-labelled). Kind of assay: fibrinogen binders on compound microarrays, profiling panel, artefact control for SMM control-protein annotation, biochemical, small-molecule microarray, 635/667 nm fluorescence (AID 1131).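 Note: z-score merges 667 nm fluorescence with per-spot signal-to-noise over triplicate slides.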 To be noted: fibrinogen-A647 binding fluorescence, higher = more signal.
For assay [5], the target named is Follistatin (Homo sapiens) (UniProt P19883). Kind of assay: follistatin binders on small-molecule microarrays, primary screen, biochemical, small-molecule microarray, 635/667 nm fluorescence (AID 1132). The note with it: FST binding, 635 nm fluorescence, higher = more signal.
The target of assay [6] is Fibroblast growth factor 2 (Homo sapiens) (UniProt P09038). Kind of assay: FGF2 binders on small-molecule microarrays, primary screen, biochemical, small-molecule microarray, 635/667 nm fluorescence (AID 1133). To be noted: small-molecule microarray binding, FGF2, fluorescence 635/667; higher = more signal.
The nature of assay [7]: mitochondrial membrane potential change in A549 cells, profiling panel, cell-based, JC-1 fluorescence, basal, 24 h, 100 nL (AID 1138).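 Note: A549 lung adenocarcinoma cells under basal conditions with no added stimulus; test concentration not given here.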 To be noted: higher = more signal.
Another assay has as its system Lefty1. The assay is described as follows: Lefty1 binders on small-molecule microarrays, primary screen, biochemical, small-molecule microarray, 635/667 nm fluorescence (AID 1139). To be noted: small-molecule microarray binding, fluorescence 635/667; higher = more signal.
Assay [8] concerns wheat germ agglutinin (Triticum aestivum), Alexa647-labelled. Kind of assay: wheat germ agglutinin binders on compound microarrays, profiling panel, artefact control for SMM control-protein annotation, biochemical, small-molecule microarray, 635/667 nm fluorescence (AID 1140).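 Note: score merges 667 nm feature emission with signal to noise over triplicate slides.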 To be noted: WGA-A647 binding, 635 nm fluorescence, higher = more signal.
Assay [9] concerns the target Luciferin 4-monooxygenase (Photinus pyralis) (UniProt P08659). Kind of assay: firefly luciferase enzyme inhibitors, primary screen, biochemical, luminescence, purified enzyme, 2006 set (AID 1141).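 Note: cell-free assay with purified firefly luciferase at 100 ng per well in PBS; test concentration not given here.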 The note with it: SteadyGlo luminescence, 30 min, higher = more signal, called active from +8 up or from −8 down.

Calls of active or inactive are those of the source.

Sequence of Luciferin 4-monooxygenase (Photinus pyralis) (P08659 whole entry, looked up): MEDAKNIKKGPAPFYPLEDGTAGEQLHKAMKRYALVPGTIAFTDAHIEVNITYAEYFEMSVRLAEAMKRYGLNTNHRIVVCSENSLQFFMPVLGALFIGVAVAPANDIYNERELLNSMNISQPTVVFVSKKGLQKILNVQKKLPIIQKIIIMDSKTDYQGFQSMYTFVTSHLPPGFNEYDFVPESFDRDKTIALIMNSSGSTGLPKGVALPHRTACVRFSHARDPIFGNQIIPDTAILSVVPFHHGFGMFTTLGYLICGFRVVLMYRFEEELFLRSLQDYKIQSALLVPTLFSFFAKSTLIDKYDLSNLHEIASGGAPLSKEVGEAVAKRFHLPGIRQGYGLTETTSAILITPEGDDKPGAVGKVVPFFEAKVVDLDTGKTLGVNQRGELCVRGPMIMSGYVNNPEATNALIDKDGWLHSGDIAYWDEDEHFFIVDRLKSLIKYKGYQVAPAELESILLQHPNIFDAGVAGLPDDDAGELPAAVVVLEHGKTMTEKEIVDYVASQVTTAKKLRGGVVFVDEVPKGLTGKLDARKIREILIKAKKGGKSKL
Sequence of Follistatin (Homo sapiens) (P19883 whole entry, looked up): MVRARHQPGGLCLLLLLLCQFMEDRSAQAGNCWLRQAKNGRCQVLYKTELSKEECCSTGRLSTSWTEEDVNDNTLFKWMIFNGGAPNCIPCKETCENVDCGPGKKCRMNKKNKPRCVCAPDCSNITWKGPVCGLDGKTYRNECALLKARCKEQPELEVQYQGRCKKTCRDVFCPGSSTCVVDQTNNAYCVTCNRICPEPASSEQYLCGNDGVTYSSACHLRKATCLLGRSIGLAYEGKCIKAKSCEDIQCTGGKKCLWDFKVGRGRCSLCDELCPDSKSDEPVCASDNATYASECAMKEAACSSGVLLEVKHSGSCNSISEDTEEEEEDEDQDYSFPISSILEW
Sequence of Focal adhesion kinase 1 (Homo sapiens) (Q05397 whole entry, looked up): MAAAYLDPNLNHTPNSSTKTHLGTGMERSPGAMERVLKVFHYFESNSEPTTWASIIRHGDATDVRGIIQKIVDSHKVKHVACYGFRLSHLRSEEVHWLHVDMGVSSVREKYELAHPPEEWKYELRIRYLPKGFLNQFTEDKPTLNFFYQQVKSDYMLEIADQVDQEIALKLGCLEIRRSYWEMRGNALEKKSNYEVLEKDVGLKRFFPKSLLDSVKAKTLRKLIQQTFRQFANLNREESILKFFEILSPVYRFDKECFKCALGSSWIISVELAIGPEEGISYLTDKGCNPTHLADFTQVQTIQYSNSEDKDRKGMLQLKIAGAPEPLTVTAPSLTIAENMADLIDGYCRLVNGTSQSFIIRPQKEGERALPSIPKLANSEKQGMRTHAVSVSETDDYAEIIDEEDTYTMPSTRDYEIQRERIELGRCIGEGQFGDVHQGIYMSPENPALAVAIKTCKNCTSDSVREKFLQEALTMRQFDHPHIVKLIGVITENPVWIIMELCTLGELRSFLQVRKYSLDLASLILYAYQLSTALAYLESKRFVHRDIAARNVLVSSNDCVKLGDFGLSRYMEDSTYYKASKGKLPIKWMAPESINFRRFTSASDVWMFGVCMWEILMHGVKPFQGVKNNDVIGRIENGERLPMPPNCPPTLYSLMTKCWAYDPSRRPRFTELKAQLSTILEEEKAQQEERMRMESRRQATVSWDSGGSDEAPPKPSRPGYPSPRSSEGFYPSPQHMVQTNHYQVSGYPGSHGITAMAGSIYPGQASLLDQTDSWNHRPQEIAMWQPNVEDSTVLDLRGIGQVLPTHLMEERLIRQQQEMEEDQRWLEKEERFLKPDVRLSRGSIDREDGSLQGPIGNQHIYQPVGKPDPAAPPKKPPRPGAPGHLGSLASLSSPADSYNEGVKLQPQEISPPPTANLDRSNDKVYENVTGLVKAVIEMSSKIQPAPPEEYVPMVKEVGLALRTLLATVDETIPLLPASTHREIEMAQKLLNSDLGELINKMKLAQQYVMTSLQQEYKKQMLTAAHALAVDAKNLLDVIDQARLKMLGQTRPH
Sequence of Fibroblast growth factor 2 (Homo sapiens) (P09038 whole entry, looked up): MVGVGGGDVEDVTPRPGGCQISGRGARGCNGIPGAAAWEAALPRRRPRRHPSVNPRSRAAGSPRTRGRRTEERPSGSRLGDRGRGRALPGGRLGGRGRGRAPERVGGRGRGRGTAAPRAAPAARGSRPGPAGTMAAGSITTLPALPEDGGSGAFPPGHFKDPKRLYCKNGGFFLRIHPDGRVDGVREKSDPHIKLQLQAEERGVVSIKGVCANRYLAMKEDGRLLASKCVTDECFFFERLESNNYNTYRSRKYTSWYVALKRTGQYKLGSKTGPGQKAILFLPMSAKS

In the case of `O=C(O)C1=CC[C@H]2C(=O)N(c3ccccc3)C(=O)[C@@H]12`, the composite z-score was 0.39 in [1]; 1.2 in assay [2]; 0.424 in assay [3]; 0.272 in [4]; 0.845 in [5]; -0.12 in assay [6]. The composite z-score came out at 0.0347 in the assay with Lefty1 and 0.701 in assay [8]. The z-score is -1.27 in assay [7] and 1.57 (inactive) in assay [9].
For the compound `[N-]=[N+]=Nc1ccccc1C[C@@]1(C(=O)NCc2ccccc2)N=C(c2ccc(OCCCO)cc2)O[C@@H]1c1ccccc1`, the composite z-score in [1] is 1.58; in [2], 1.22; in assay [3] it was -0.255; in [4] it was 0.695; in [5], 1.47; in [6], 0.992. Besides, the figures for the composite z-score (in the assay with Lefty1; in assay [8]) were -0.0651 and 0.626, respectively. Also, the z-score in assay [7] is 0.945; in [9], -1.39 (inactive).
Turning to `COCCOC(=O)N1C(=O)[C@@]2(c3cc(C#CC4(O)CCCCCC4)ccc31)[C@H](C(N)=O)[C@H]1C(=O)O[C@H](c3ccccc3)[C@H](c3ccccc3)N1[C@@H]2c1ccc(OCCO)cc1`, the composite z-score worked out at 2.19 in assay [1]; 1.21 in assay [2]; 0.428 in assay [3]; 0.95 in [4]; 1.34 in assay [5]; 0.888 in assay [6]. In addition, the composite z-score in the assay on Lefty1 is 0.673; in [8] it was 1.11. The z-score is -1.71 in assay [7] and -1.03 (inactive) in assay [9].
Take `COCCOC(=O)N1C(=O)[C@@]2(c3cc(C#CCNC(N)=O)ccc31)[C@H](C(=O)N1CCN(c3ncccn3)CC1)[C@H]1C(=O)O[C@H](c3ccccc3)[C@H](c3ccccc3)N1[C@@H]2c1ccc(O)cc1`: the composite z-score in [1] is -0.031; in [2], -0.937; in assay [3], -0.305; in assay [4], -1; in assay [5] it was -0.974; in [6], -0.623. For the same compound, the composite z-score was -1.19 in the assay on Lefty1 and 0.0548 in assay [8]. The values for the z-score in [7] and in assay [9] were 0.284 and 0.0121 (inactive), respectively.
For the compound `COCCCNC(=O)[C@@]1(CCC(=O)OC(C)(C)C)N=C(c2ccc(OCCCO)cc2)O[C@H]1c1ccccc1`, the composite z-score was 2.41 in [1]; 1.22 in assay [2]; 0.0039 in assay [3]; 0.986 in assay [4]; 1.36 in [5]; 0.295 in assay [6]. The composite z-score is -0.568 in the assay with Lefty1 and 0.597 in assay [8]. The z-score was 1.42 in [7] and -0.173 (inactive) in assay [9].
For the compound `O=C1C2C=CC(C(O)c3ccccn3)N(Nc3ccc([N+](=O)[O-])cc3)C2C(=O)N1c1ccccc1` (stereo not given), the composite z-score in assay [1] was determined as 0.344; in assay [2], 1.16; in assay [3], 0.427; in [4] it was 1.02; in [5], 0.336; in [6] it was 0.292. Further, the composite z-score in the assay with Lefty1 was -0.43; in assay [8], 1.05. Moreover, the z-score in assay [7] was -0.378; in assay [9], 0.654 (inactive).
As to `COc1ccc(C(=O)Nc2cccc(CN3C(=O)[C@]4(O[C@H](CC(=O)N(CCO)Cc5ccccc5)[C@@H]([Si](C)(C)c5ccc(OC)cc5)[C@@H]4C)c4ccccc43)c2)cc1`, the composite z-score in assay [1] stood at 0.699; in assay [2], 1.07; in assay [3] it was 0.116; in assay [4], 0.334; in [5] it was 0.959; in assay [6], 1.15. The composite z-score is 0.565 with Lefty1 and 0.596 in [8]. The z-score in assay [7] is -0.0253; in [9], -0.881 (inactive).
Take `C=CC[C@H](O)c1ccc(O)c2ccccc12`: the composite z-score came to 1.02 in assay [1]; 0.604 in [2]; 0.126 in assay [3]; 0.24 in assay [4]; 1.4 in [5]; 1.49 in [6]. Besides, the composite z-score in the assay on Lefty1 was 1.26; in [8] it was 0.742. Further, the z-score in assay [7] is -0.0561; in [9], -2.47 (inactive).
Take `CC(C)c1ccc(NN2C(C(O)c3ccccc3)C=CC3C(=O)N(c4ccccc4)C(=O)C32)cc1` (stereo not given): the composite z-score was 0.593 in assay [1]; 1.19 in assay [2]; 0.684 in assay [3]; 1.02 in assay [4]; 0.075 in [5]; -0.522 in [6]. The composite z-score with Lefty1 is -0.56; in assay [8], 1.13. Further, the z-score in assay [7] is 0.266; in assay [9], -2.04 (inactive).
In the case of `COC(=O)C1(CC(C)C)C=C2C(=C(C)C(=O)C2C)CN1` (stereo not given), the composite z-score is 2.95 in assay [1]; 0.098 in [2]; 0.183 in assay [3]; -0.423 in assay [4]; 0.901 in assay [5]; -0.583 in [6]. Besides, the composite z-score in the assay with Lefty1 is -0.368; in [8], 0.67. The figures for the z-score in assay [7] and in assay [9] were 1.05 and 1.98 (inactive), respectively.
For the compound `CCOC(=O)C[C@H]1[C@H](OC(=O)c2cc3ccccc3oc2=O)[C@@H](NC(=O)Cc2ccc(OC)cc2)c2cc(OCCCO)ccc2N1C(=O)Cc1ccc(OC)cc1`, the composite z-score is -0.279 in [1]; -0.624 in assay [2]; 0.122 in [3]; 1.03 in assay [4]; 0.705 in [5]; 0.453 in assay [6]. Besides, the composite z-score worked out at 0.983 in the assay on Lefty1 and 0.348 in assay [8]. The figures for the z-score in assay [7] and in [9] were -0.202 and 0.827 (inactive), respectively.
With `COC(=O)[C@]1(Cc2ccccc2CN=[N+]=[N-])N=C(c2ccc(OCCCO)cc2)O[C@@H]1c1ccccc1N=[N+]=[N-]`, the composite z-score in assay [1] was 1.29; in [2], 0.833; in [3], 0.499; in assay [4], -0.0222; in [5], 1.15; in assay [6] it was 0.802. Besides, the results for the composite z-score (in the assay on Lefty1; in [8]) were -0.251 and 0.425, respectively. Besides, the results for the z-score in [7] and in assay [9] were -0.453 and -3.31 (inactive), respectively.
In the case of `C=CC[C@]12N=C(c3ccc(OCCCO)cc3)O[C@H]1c1ccccc1N(CCC)C2=O`, the composite z-score in assay [1] was found to be 2.3; in assay [2], 0.917; in [3] it was 0.685; in [4] it was 0.488; in assay [5], 1.46; in [6] it was 1.35. The composite z-score with Lefty1 was found to be 0.613; in [8] it was 0.954. Moreover, the results for the z-score in assay [7] and in [9] were 0.948 and -3.66 (inactive), respectively.
